These results are taken from PubChem BioAssay (Tox21).

Values joined by “and” are separate entries in the source; they are usually repeats but may differ in a detail not shown here. Equal entries are not always repeated. Inconclusive results are not listed. A structure can be active in one record and inactive in another. Active and inactive are the calls of the source. Unless noted, calls come from the whole dose curve; as a rule, active = well fitted curve in the direction sought with a large enough effect in the repeat runs; inconclusive = weak or mixed curves; inactive = no such curve, though single readings can be large; an effect the other way counts as inactive or inconclusive.

Test [1] deals with Progesterone receptor (Homo sapiens) (UniProt P06401). As to the kind of experiment: qHTS assay to identify small molecule agonists of the progesterone receptor (PR) signaling pathway (AID 1346784; calls by dose curve; note: nearly all actives have a fitted effect of over 30% in size). Summed up:
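PR-UAS-bla HEK 293T cells (beta-lactamase reporter under UAS) in 2% charcoal-stripped FBS, dosed with 23 nL compound after 6 hr, incubated 16hr at 37C. LiveBLAzer B/G FRET substrate added, fluorescence read after 2 hours.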

The target is the same in test [2]. The experiment in a line: qHTS assay to identify small molecule antagonists of the progesterone receptor (PR) signaling pathway (AID 1346795; active = well fitted inhibition curve with a large enough effect in the signal ratio in the repeat runs, not every such curve was filed as active; the % refers to the signal ratio). Summed up:
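PR-UAS-bla HEK293T cells with beta-lactamase reporter under UAS control, in 2% charcoal-stripped FBS, treated with compounds plus 1 nM promegestone (R5020, final) for 16 hr at 37C. Read-out: FRET beta-lactamase substrate fluorescence after 2 hr at room temperature.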
On the technique in general: In qHTS, concentration-response curves come from the screen itself.

Test [3] can be described thus: qHTS assay to identify small molecule antagonists of the progesterone receptor (PR) signaling pathway - cell viability counter screen (AID 1346798). Note: series mostly up to about 92 µM; nearly all actives have a fitted effect of over 50% in size. Summed up: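 PR-UAS-bla HEK293T cells, 3,000/well in 2% charcoal-stripped FBS medium, dosed with compounds plus R5020 agonist and incubated 16 h at 37C. Viability then measured in the same wells by CellTiter-Glo luminescence after 30 min at RT.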

A short description of test [4]: qHTS assay to identify small molecule agonists of the progesterone receptor (PR) signaling pathway - cell viability counter screen (AID 1346799; calls by dose curve; note: nearly all actives have a fitted effect of over 45% in size; note: potency is the fitted concentration of half-maximal effect). Summed up:
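Counter screen in the PR-UAS-bla HEK293T wells (2% charcoal-stripped FBS, 16 h compound exposure at 37 C) after the bla read. CellTiter-Glo added, 30 min at room temperature, luminescence read as cell viability.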

Test [5] is described as follows: qHTS assay to identify small molecule antagonists of the TGF-beta/Smad signaling pathway - cell viability counter screen (AID 1346824). Note: nearly all actives have a fitted effect of over 50% in size. Summed up:
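Cytotoxicity counter-screen run in the same wells as the beta-lactamase Smad reporter read: CellTiter-Glo luminescence after 30 min at room temperature. HEK 293T SBE-bla cells had 5 hr compound exposure at 37 C with TGF-beta1 (0.25 ng/mL stock).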

Test [6] in a line: qHTS assay to identify small molecule agonists of the TGF-beta/Smad signaling pathway - cell viability counter screen (AID 1346829). Note: top concentration of the series differs between compounds; nearly all actives have a fitted effect of over 45% in size. Summed up:
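Same-well cytotoxicity: CellTiter-Glo added after the 2 hr room-temperature beta-lactamase substrate step, luminescence measured 30 min later; cells had 5 hr of compound at 37 C.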

Test [7] is described as follows: qHTS assay to identify small molecule agonists of the TGF-beta/Smad signaling pathway (AID 1346859; active = well fitted activation curve with a large enough effect in the signal ratio in the repeat runs, not every such curve was filed as active; the % refers to the signal ratio; note: series mostly up to about 77 µM). Summed up: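 SBE-bla HEK293T cells plated overnight, then compound exposure for 5 h at 37 C. Beta-lactamase reporter read with LiveBLAzer B/G FRET substrate after 2 h at room temperature, fluorescence at 405 nm excitation, 460/530 nm emission.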
Test [8] deals with Thyrotropin-releasing hormone receptor (Homo sapiens) (UniProt P34981). The experiment in a line: qHTS assay to identify small molecule antagonists of the thyrotropin-releasing hormone receptor (TRHR) signaling pathway (AID 1346877; active = well fitted inhibition curve with a large enough effect in the repeat runs, not every such curve was filed as active; note: series mostly up to about 51 µM). Summed up:
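Antagonism is measured as suppression of the calcium response to 1 nM TRH in TRHR-HEK293 cells that have been dye-loaded for 2 h at 37 °C after overnight plating. Each compound is tested at 15 concentrations in triplicate.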

Test [9] has the same target. As to the kind of experiment: qHTS assay to identify small molecule agonists of the thyrotropin-releasing hormone receptor (TRHR) signaling pathway (AID 1346891; calls by dose curve; note: series mostly up to about 58 µM). Summed up: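 HEK293 cells expressing TRHR plated 18 h at 37 C/5% CO2, calcium dye-loaded 2 h at 37 C, then compound added (agonist mode); kinetic calcium fluorescence read 3 min at 1 s intervals; 15 concentrations in triplicate.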

Test [10] in a line: Human pregnane X receptor (PXR) small molecule agonists, qHTS cell viability counter screen (AID 1346977). Note: nearly all actives have a fitted effect of over 50% in size. Note: potency is the fitted concentration of half-maximal effect. Summed up:
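PXR-Luc HepG2 cells (2,000/well, 5% charcoal-stripped FBS) preincubated 5 hr, then exposed to compounds 24 hr at 37 C. Viability read in the same wells by CellTiter-Fluor fluorescence, reagent added at 23 hr, 1 hr incubation.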

The nature of test [11]: Caspase-3/7 induction in HepG2 cells by small molecules, qHTS assay (AID 1346978). Note: nearly all actives have a fitted effect of over 15% in size. Summed up: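 Caspase-3/7 induction was measured by Caspase-Glo 3/7 luminescence (30 min, room temperature) after a 17 hr compound exposure of wild-type HepG2 cells seeded at 2,000 per well and pre-incubated 5 hr.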
Test [12] can be described thus: Caspase-3/7 induction in CHO-K1 cells by small molecules, qHTS cell viability counter screen (AID 1346979). Note: nearly all actives have a fitted effect of over 35% in size. Summed up: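 Wild-type CHO-K1 cells (1,500/well) treated with compound after 5 h plating; after 16 h at 37C, viability read as CellTiter-Fluor fluorescence following 1 h reagent incubation, in the same wells as the caspase read.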
Test [13] is described as follows: Caspase-3/7 induction in CHO-K1 cells by small molecules, qHTS assay (AID 1346980). Note: nearly all actives have a fitted effect of over 15% in size. Summed up: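 Luminescent Caspase-Glo 3/7 read (30min, room temperature) quantified apoptosis induction. Cells were wild-type CHO-K1, treated with compound for 17hr at 37 C and 5% CO2.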
A short description of test [14]: Caspase-3/7 induction in HepG2 cells by small molecules, qHTS cell viability counter screen (AID 1346981). Note: series mostly up to about 92 µM; nearly all actives have a fitted effect of over 30% in size. Summed up: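 Cell viability is measured as a cytotoxicity counter screen alongside the Caspase-Glo 3/7 readout in identical wells. Wild-type HepG2 cells are treated with test compounds for 16 hr at 37 C before CellTiter-Fluor addition and a 1-hr incubation.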

Test [15] has as its target Nuclear receptor subfamily 1 group I member 2 (Homo sapiens) (UniProt O75469). As to the kind of experiment: Human pregnane X receptor (PXR) small molecule agonists, qHTS assay (AID 1346982). Note: nearly all actives have a fitted effect of over 35% in size. Note: potency is the fitted concentration of half-maximal effect. Summed up:
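Cells: HepG2 stably carrying PXR-Luc. Medium held 5% charcoal-stripped FBS. Compounds in DMSO added after 5 hr plating, incubated 24 hr, then luminescence quantified with ONE-Glo.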

For test [16], the target named is Cytochrome P450 2D6 (Homo sapiens) (UniProt P10635). The experiment in a line: Cytochrome P450 Family 2 Subfamily D Member 6 (CYP2D6) small molecule antagonists: luciferase reporter qHTS assay (AID 1671196). Note: nearly all actives have a fitted effect of over 50% in size. Note: potency is the fitted concentration of half-maximal effect. Summed up: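 Enzyme and proluciferin substrate were first combined with test chemical for 10 min at room temperature. Adding NADPH regeneration solution started a 1 h reaction, stopped with luciferin detection reagent and read by luminescence 20 min later.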
(In general: Reporter assays use an easily measured gene product as a stand-in for the process of interest.)

Test [17] has as its target Cytochrome P450 2C19 (Homo sapiens) (UniProt P33261). The experiment in a line: Cytochrome P450 Family 2 Subfamily C Member 19 (CYP2C19) small molecule antagonists: luciferase reporter qHTS assay (AID 1671197). Note: nearly all actives have a fitted effect of over 65% in size. Note: potency is the fitted concentration of half-maximal effect. Summed up: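 Quantitative high-throughput screen of the Tox21 library using CYP2C19 with proluciferin substrate. Reaction: NADPH regeneration, 37C, 1 h, after 10 min compound preincubation at room temperature. Readout: luminescence.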

Progesterone receptor (Homo sapiens), sequence (P06401 whole entry, looked up): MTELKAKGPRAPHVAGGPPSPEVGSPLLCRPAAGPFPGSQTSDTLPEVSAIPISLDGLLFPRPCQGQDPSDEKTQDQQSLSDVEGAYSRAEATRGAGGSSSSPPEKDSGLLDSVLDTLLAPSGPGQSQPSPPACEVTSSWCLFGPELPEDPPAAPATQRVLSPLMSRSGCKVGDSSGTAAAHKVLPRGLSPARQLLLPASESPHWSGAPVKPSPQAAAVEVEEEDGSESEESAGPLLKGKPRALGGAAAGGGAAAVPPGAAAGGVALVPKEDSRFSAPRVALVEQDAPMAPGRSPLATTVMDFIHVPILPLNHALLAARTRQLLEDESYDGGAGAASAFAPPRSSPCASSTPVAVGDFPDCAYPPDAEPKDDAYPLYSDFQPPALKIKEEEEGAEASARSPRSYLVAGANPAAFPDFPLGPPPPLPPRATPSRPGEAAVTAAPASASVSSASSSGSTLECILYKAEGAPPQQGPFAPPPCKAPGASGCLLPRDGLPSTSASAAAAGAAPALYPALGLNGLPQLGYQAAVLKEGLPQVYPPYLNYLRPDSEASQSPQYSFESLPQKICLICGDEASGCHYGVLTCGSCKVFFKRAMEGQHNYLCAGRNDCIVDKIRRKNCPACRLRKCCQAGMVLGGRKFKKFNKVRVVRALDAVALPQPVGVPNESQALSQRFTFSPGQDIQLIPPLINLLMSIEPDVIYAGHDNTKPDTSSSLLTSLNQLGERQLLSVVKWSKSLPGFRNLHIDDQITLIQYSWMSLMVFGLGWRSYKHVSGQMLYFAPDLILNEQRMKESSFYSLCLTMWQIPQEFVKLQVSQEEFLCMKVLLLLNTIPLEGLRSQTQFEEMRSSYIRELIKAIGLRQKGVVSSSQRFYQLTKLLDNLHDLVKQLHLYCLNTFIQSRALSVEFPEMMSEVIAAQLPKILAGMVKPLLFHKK
Thyrotropin-releasing hormone receptor (Homo sapiens), sequence (P34981 whole entry, looked up): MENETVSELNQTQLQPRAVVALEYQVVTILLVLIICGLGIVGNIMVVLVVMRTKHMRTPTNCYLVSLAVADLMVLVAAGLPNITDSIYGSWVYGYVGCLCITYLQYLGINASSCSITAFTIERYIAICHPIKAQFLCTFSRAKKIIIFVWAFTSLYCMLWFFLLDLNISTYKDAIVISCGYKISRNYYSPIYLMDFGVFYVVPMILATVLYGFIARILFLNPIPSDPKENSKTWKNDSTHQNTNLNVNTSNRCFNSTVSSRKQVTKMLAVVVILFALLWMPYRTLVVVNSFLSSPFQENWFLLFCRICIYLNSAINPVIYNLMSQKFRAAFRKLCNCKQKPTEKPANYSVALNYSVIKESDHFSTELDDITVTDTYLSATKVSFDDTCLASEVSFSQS
Cytochrome P450 2D6 (Homo sapiens), sequence (P10635 whole entry, looked up): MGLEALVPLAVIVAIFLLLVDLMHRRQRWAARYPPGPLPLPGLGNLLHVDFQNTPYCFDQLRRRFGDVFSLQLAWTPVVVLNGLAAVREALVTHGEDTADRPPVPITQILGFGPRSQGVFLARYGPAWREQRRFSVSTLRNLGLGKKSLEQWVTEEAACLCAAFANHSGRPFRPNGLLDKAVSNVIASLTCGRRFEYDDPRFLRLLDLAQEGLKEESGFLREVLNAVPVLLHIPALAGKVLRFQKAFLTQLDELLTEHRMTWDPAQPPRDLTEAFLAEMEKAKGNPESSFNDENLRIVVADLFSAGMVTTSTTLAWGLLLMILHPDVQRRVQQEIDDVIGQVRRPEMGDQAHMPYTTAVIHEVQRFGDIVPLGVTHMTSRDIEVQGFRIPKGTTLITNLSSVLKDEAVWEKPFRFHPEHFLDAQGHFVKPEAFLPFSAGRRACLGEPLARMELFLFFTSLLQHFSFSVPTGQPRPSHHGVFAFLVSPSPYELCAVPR
Nuclear receptor subfamily 1 group I member 2 (Homo sapiens), sequence (O75469 whole entry, looked up): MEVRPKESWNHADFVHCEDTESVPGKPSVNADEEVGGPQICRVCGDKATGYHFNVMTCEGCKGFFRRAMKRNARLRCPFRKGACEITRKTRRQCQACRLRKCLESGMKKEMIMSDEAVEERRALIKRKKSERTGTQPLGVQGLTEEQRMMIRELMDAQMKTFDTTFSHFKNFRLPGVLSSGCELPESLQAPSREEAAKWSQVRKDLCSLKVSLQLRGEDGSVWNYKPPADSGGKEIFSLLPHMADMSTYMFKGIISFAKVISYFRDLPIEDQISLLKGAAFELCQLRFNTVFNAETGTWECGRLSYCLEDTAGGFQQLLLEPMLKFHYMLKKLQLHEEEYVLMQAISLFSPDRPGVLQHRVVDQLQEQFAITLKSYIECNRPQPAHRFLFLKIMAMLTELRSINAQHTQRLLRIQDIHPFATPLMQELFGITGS
Cytochrome P450 2C19 (Homo sapiens), sequence (P33261 whole entry, looked up): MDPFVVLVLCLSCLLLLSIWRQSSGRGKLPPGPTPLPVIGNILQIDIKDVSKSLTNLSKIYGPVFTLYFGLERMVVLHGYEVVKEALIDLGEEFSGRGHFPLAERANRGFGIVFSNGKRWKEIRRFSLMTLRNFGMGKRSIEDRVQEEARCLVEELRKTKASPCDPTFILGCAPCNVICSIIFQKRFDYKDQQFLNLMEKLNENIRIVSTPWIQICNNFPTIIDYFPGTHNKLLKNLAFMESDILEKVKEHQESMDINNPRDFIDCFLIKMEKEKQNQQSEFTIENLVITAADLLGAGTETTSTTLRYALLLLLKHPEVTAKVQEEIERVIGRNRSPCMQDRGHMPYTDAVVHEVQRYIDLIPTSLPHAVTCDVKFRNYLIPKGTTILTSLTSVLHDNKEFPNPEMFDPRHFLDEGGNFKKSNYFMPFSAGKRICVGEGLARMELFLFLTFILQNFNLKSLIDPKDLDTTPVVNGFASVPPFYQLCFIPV

Consider `Cc1ccncc1`, for which the Potency result in test [1], in test [2], in test [3], in test [4], in test [5] and in test [6] was “inactive” each time. In addition, the Potency entry in test [7], in test [8], in test [10], in test [11], in [12] and in [13] was “inactive” each time. In addition, the Potency result in test [14], in test [15], in [16] and in test [17] was “inactive” in each case. The call in test [9] was inactive.

Turning to `C1CCCNCC1`, the Potency result in test [1], in test [2], in test [3], in test [4], in [5] and in test [6] was “inactive” throughout. Moreover, the Potency entry in test [7], in [8], in [10], in test [11], in [12] and in test [13] was “inactive” throughout. The Potency entry in test [14], in test [15], in test [16] and in test [17] was “inactive” throughout. For the same compound, the result in [9] was inactive.

As to `Cc1ccc(C)c(S(=O)(=O)O)c1`, the Potency result in [1], in [2], in [3], in [4], in test [5] and in test [6] was “inactive” in each case. Also, the Potency result in [7], in test [8], in test [10], in test [11], in test [12] and in test [13] was “inactive” each time. Also, the Potency entry in test [14], in test [15] and in test [17] was “inactive” in each case. In addition, the result in test [9] was inactive. For the same compound, in test [16], the Potency is 64.4 µM (active) and inactive.

Consider `CCOC(=O)CC(=O)OCC`, for which the Potency entry in [1], in test [2], in test [3], in test [4], in [5] and in [6] was “inactive” each time. The Potency entry in test [7], in test [8], in test [10], in test [11], in test [12] and in test [13] was “inactive” in each case. The Potency result in test [14], in test [15], in test [16] and in [17] was “inactive” in each case. In addition, the compound was called inactive in test [9].

For the compound `CCCCCC(C)=O`, the Potency result in test [1], in [2], in test [3], in test [5], in test [6] and in test [7] was “inactive” in each case. The Potency entry in test [8], in [11], in [12], in test [13], in [14] and in [15] was “inactive” in each case. Besides, the Potency entry in test [16] was “inactive”. In addition, the Potency result in test [4] was “inactive and 61.1 µM (active)”; in test [10] it was “inactive and 61.1 µM (active)”; in test [17] it was 81.3 µM (active) and inactive. Moreover, the call in [9] was inactive.

For `COc1cc(NC(=O)CC(C)=O)c(OC)cc1Cl`, the Potency entry in [1], in test [2], in test [3], in test [4], in test [5] and in test [6] was “inactive” in each case. For the same compound, the Potency entry in test [7], in [8], in test [10], in test [11], in test [12] and in [13] was “inactive” in each case. Moreover, the Potency result in [14] is “inactive”. For the same compound, the compound was called inactive in [9]. In addition, the Potency in test [15] is 68.9 µM (active) and 24.3 µM (active); in test [16], 79.6 µM (active); in [17], 40.1 µM (active) and 39.9 µM (active).

As for `CC(C)c1ccc(C(C)C)cc1`, the Potency entry in test [1], in test [2], in test [3], in [4], in test [5] and in [6] was “inactive” throughout. Also, the Potency entry in test [7], in test [8], in test [10], in test [11], in test [12] and in test [13] was “inactive” throughout. Moreover, the Potency result in [14], in test [15], in test [16] and in test [17] was “inactive” in each case. The result in [9] was inactive.

As for `COC(=O)OC`, the Potency result in test [1], in test [2], in [3], in test [4], in test [5] and in test [6] was “inactive” each time. Moreover, the Potency entry in test [7], in [8], in [10], in test [11], in [12] and in [13] was “inactive” each time. Also, the Potency entry in test [14], in [15], in [16] and in test [17] was “inactive” each time. For the same compound, the call in [9] was inactive.
